Among the test systems are HCT-15 colon; HT29 colon; SNB-75 CNS; SNB-19 CNS; U251 CNS; PC-3 prostate; SK-MEL-5 melanoma; LOX IMVI melanoma; SK-MEL-28 melanoma; SK-MEL-2 melanoma; EKVX NSCLC; SN12C renal; UO-31 renal; TK-10 renal; ACHN renal; CAKI-1 renal; A498 renal; CCRF-CEM leukemia; MOLT-4 leukemia; UACC-62 melanoma.
What all share (experiment): NCI-60 one-dose screen, 48 h (100 = growth as untreated, 0 = no growth, -100 = all killed)
Settings in all cases: 10 µM unless noted

SMILES strings stand for the structures. “And” between values parts separate entries of the source, which are not always exact repeats. Equal entries are not always repeated. Compounds without any hit were thinned out: in the full panel of roughly 83,000, 20% have a hit.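 A percent growth of 40 corresponds to 60% growth inhibition; 0 means no net growth; -100 means all cells died. Active threshold: below 10.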 Some structures have more than one record in an assay (separate samples or runs), and their calls can disagree. The source made the active and inactive calls.

On to `Nc1cc(-c2cccc(OC(F)(F)F)c2)nc2ccc(N3CCCC3)cc12`, for which the growth with HCT-15 colon was 7.95% (active) and 7.96% (active) and 7.69% (active); in the assay with HT29 colon, 1.32% (active) and 5.14% (active) and -8.94% (active); in the assay with SNB-75 CNS, 29.7% (inactive) and 34.7% (inactive); in the assay on SNB-19 CNS, 31% (inactive) and 30.5% (inactive) and 23% (inactive); in the assay with U251 CNS it was -3.82% (active) and 5.25% (active) and 1.38% (active); with PC-3 prostate, 20.5% (inactive) and 22.2% (inactive) and 18.3% (inactive). Also, the growth with SK-MEL-5 melanoma was -41.1% (active) and -39.4% (active) and -14.8% (active); with LOX IMVI melanoma it was 2.06% (active) and 12.6% (inactive) and 20.4% (inactive); with SK-MEL-28 melanoma, -57.4% (active) and 37.1% (inactive) and 52.9% (inactive); with SK-MEL-2 melanoma it was 11.9% (inactive) and 37.9% (inactive) and 12.2% (inactive); with EKVX NSCLC, 30.1% (inactive) and 29.9% (inactive) and 38.4% (inactive); in the assay with SN12C renal, 25.8% (inactive) and 27.9% (inactive) and 25.9% (inactive). The growth was -6.86% (active) and 12.7% (inactive) and 14.1% (inactive) in the assay on UO-31 renal; 46.7% (inactive) and 44.3% (inactive) and 40.9% (inactive) with TK-10 renal; 27.4% (inactive) and 28.9% (inactive) and 26.3% (inactive) with ACHN renal; 30.7% (inactive) and 35.3% (inactive) and 41.7% (inactive) in the assay on CAKI-1 renal; 19.9% (inactive) and 22.5% (inactive) and -7.01% (active) in the assay on A498 renal; -15.1% (active) and 2.73% (active) and 4.3% (active) in the assay on CCRF-CEM leukemia. Moreover, the growth in the assay with MOLT-4 leukemia was 10.7% (inactive) and 12.7% (inactive) and 12.8% (inactive).
With `CCOC(=O)Nc1nc2ccccc2[nH]1`, the growth with HCT-15 colon is 102% (inactive) and 17.9% (inactive); with HT29 colon, 104% (inactive) and 20.8% (inactive); with SNB-75 CNS, 102% (inactive) and 23.3% (inactive); in the assay with U251 CNS it was 96.1% (inactive) and 26.2% (inactive); in the assay on PC-3 prostate it was 98.7% (inactive) and 48% (inactive); in the assay on SK-MEL-5 melanoma, 113% (inactive) and 19.3% (inactive). In addition, the growth in the assay with UACC-62 melanoma is 102% (inactive) and 30.8% (inactive); in the assay on LOX IMVI melanoma, 99.8% (inactive) and 43.8% (inactive); with SK-MEL-28 melanoma, 109% (inactive) and 32.6% (inactive); with SK-MEL-2 melanoma, 110% (inactive) and 51% (inactive); in the assay with EKVX NSCLC, 95.6% (inactive) and 68.4% (inactive); in the assay on SN12C renal it was 95.1% (inactive) and 34.9% (inactive). Further, the growth in the assay on UO-31 renal was 94.5% (inactive) and 51.5% (inactive); with TK-10 renal, 111% (inactive) and 64.6% (inactive); in the assay with ACHN renal, 103% (inactive) and 52.6% (inactive); in the assay on CAKI-1 renal it was 93.6% (inactive) and 40.7% (inactive); in the assay on A498 renal, 117% (inactive) and 42.3% (inactive); with CCRF-CEM leukemia, 98.9% (inactive) and 27.8% (inactive). In addition, the growth in the assay on MOLT-4 leukemia is 120% (inactive) and 16.7% (inactive).
In the case of `CCC(C)C1(C2CCCC2)NC(=O)NC1=O` (centres undefined), the growth with HCT-15 colon was 107% (inactive) and 102% (inactive); in the assay with HT29 colon, 97.3% (inactive) and 108% (inactive); in the assay with SNB-75 CNS it was 94.5% (inactive) and 103% (inactive); with SNB-19 CNS, 98.8% (inactive) and 99.7% (inactive); with U251 CNS it was 105% (inactive) and 108% (inactive); in the assay on PC-3 prostate it was 102% (inactive) and 95.2% (inactive). For the same molecule, the growth in the assay on UACC-62 melanoma was 95.5% (inactive) and 96.8% (inactive); in the assay on LOX IMVI melanoma it was 92.2% (inactive); in the assay on SK-MEL-28 melanoma, 109% (inactive) and 108% (inactive); in the assay on SK-MEL-2 melanoma, 94.2% (inactive) and 129% (inactive); in the assay with EKVX NSCLC, 108% (inactive) and 100% (inactive); with SN12C renal, 100% (inactive) and 96% (inactive). Moreover, the growth was 86.3% (inactive) and 96.6% (inactive) in the assay on UO-31 renal; 92.4% (inactive) and 118% (inactive) with TK-10 renal; 112% (inactive) and 94% (inactive) in the assay on CAKI-1 renal; 108% (inactive) and 81.8% (inactive) in the assay with A498 renal; 92.8% (inactive) and 107% (inactive) in the assay on CCRF-CEM leukemia; 91.2% (inactive) and 106% (inactive) in the assay on MOLT-4 leukemia.
Take `C1CCCCNCCC1`: the growth in the assay on HCT-15 colon was 113% (inactive); in the assay on HT29 colon it was 95.1% (inactive); with SNB-75 CNS it was 99.5% (inactive); with U251 CNS, 103% (inactive); in the assay on PC-3 prostate, 101% (inactive); in the assay with SK-MEL-5 melanoma, 109% (inactive). The growth with UACC-62 melanoma is 103% (inactive); in the assay with LOX IMVI melanoma it was 111% (inactive); in the assay on SK-MEL-28 melanoma, 109% (inactive); in the assay with SK-MEL-2 melanoma it was 115% (inactive); in the assay with EKVX NSCLC it was 99.8% (inactive); in the assay with SN12C renal it was 108% (inactive). Also, the growth in the assay with UO-31 renal is 92.5% (inactive); in the assay with TK-10 renal it was 125% (inactive); in the assay with ACHN renal, 117% (inactive); in the assay with CAKI-1 renal, 90.2% (inactive); in the assay with A498 renal, 113% (inactive); in the assay on CCRF-CEM leukemia, 104% (inactive). In addition, the growth in the assay on MOLT-4 leukemia is 110% (inactive).
Regarding `Nc1ccc(N=Nc2ccc(S(=O)(=O)O)cc2)cc1S(=O)(=O)O`, the growth is 102% (inactive) and 96.7% (inactive) with HCT-15 colon; 118% (inactive) and 96.2% (inactive) with HT29 colon; 106% (inactive) and 81.6% (inactive) in the assay on SNB-75 CNS; 96.5% (inactive) in the assay with SNB-19 CNS; 99.6% (inactive) and 95.5% (inactive) in the assay on U251 CNS; 92.2% (inactive) and 74% (inactive) with PC-3 prostate. Moreover, the growth is 111% (inactive) and 103% (inactive) in the assay on SK-MEL-5 melanoma; 93.7% (inactive) and 92.1% (inactive) in the assay on LOX IMVI melanoma; 109% (inactive) and 104% (inactive) in the assay with SK-MEL-28 melanoma; 98.7% (inactive) and 82.5% (inactive) with SK-MEL-2 melanoma; 96.3% (inactive) and 109% (inactive) with EKVX NSCLC; 105% (inactive) and 96.1% (inactive) with SN12C renal. Moreover, the growth in the assay with UO-31 renal is 81.4% (inactive) and 93.4% (inactive); with TK-10 renal, 115% (inactive) and 97.6% (inactive); in the assay with ACHN renal, 99.8% (inactive) and 100% (inactive); in the assay on CAKI-1 renal, 79.6% (inactive) and 88.4% (inactive); in the assay on A498 renal, 102% (inactive) and 111% (inactive); with CCRF-CEM leukemia, 83.6% (inactive) and 46.6% (inactive). Moreover, the growth with MOLT-4 leukemia is 108% (inactive) and 117% (inactive).
Turning to `O=C(Nc1cccc(Cl)c1)c1cc2ccccc2cc1O`, the growth in the assay with HCT-15 colon was 16.3% (inactive) and 9.55% (active); with HT29 colon, 104% (inactive) and 60.1% (inactive); with SNB-75 CNS, 45.7% (inactive) and 33.6% (inactive); in the assay with SNB-19 CNS, 13.2% (inactive); in the assay on U251 CNS, 13% (inactive) and 6.25% (active); in the assay on PC-3 prostate it was 1.88% (active) and -4.44% (active). Also, the growth was -14.7% (active) and -23.9% (active) in the assay with SK-MEL-5 melanoma; 25.3% (inactive) and 11% (inactive) in the assay with LOX IMVI melanoma; 35.7% (inactive) and 42% (inactive) in the assay on SK-MEL-28 melanoma; 27.3% (inactive) and 7.7% (active) with SK-MEL-2 melanoma; 10.5% (inactive) and 15.9% (inactive) in the assay with EKVX NSCLC; 4.02% (active) and 7.65% (active) in the assay with SN12C renal. Also, the growth was 5.45% (active) and -9.87% (active) in the assay on UO-31 renal; 54.7% (inactive) and 26.8% (inactive) with TK-10 renal; 12.8% (inactive) and 12.2% (inactive) in the assay with ACHN renal; -33.6% (active) with A498 renal; 38.2% (inactive) and 53.2% (inactive) with CCRF-CEM leukemia; 26.3% (inactive) and 11.1% (inactive) in the assay with MOLT-4 leukemia.
As to `OCc1ccccn1`, the growth in the assay on HCT-15 colon was 109% (inactive); in the assay on HT29 colon it was 104% (inactive); in the assay on SNB-75 CNS it was 74.5% (inactive); with SNB-19 CNS, 109% (inactive); with U251 CNS, 102% (inactive); in the assay on PC-3 prostate, 97.8% (inactive). Moreover, the growth with SK-MEL-5 melanoma was 99.8% (inactive); with LOX IMVI melanoma, 102% (inactive); in the assay with SK-MEL-28 melanoma it was 112% (inactive); in the assay with SK-MEL-2 melanoma, 106% (inactive); in the assay on SN12C renal, 97.4% (inactive); in the assay with UO-31 renal, 97.9% (inactive). For the same molecule, the growth with TK-10 renal is 100% (inactive); in the assay with ACHN renal, 107% (inactive); in the assay with CAKI-1 renal, 101% (inactive); with A498 renal, 81.8% (inactive); in the assay on CCRF-CEM leukemia, 103% (inactive); in the assay on MOLT-4 leukemia, 99.1% (inactive).
As for `CC(=O)Oc1cc(C(=O)O)cc(OC(C)=O)c1OC(C)=O`, the growth with HCT-15 colon was 107% (inactive) and 101% (inactive); with HT29 colon it was 114% (inactive) and 96.5% (inactive); in the assay with SNB-75 CNS, 88.1% (inactive) and 90.2% (inactive); with U251 CNS, 93.1% (inactive) and 105% (inactive); in the assay with PC-3 prostate it was 93.4% (inactive) and 95.5% (inactive); in the assay on SK-MEL-5 melanoma, 99.5% (inactive) and 101% (inactive). Moreover, the growth with UACC-62 melanoma was 93.7% (inactive) and 103% (inactive); with LOX IMVI melanoma it was 96.3% (inactive) and 96% (inactive); in the assay on SK-MEL-28 melanoma it was 115% (inactive) and 99.3% (inactive); with SK-MEL-2 melanoma it was 119% (inactive) and 107% (inactive); in the assay with SN12C renal, 93.9% (inactive) and 99.7% (inactive); in the assay with TK-10 renal it was 115% (inactive) and 102% (inactive). In addition, the growth with ACHN renal was 112% (inactive) and 98.3% (inactive); in the assay on CAKI-1 renal, 99.5% (inactive) and 95.5% (inactive); in the assay with A498 renal it was 73.8% (inactive); in the assay with CCRF-CEM leukemia, 101% (inactive) and 104% (inactive); with MOLT-4 leukemia, 116% (inactive) and 94.1% (inactive).
As for `Oc1ccccc1/C=N\NC(=S)N/N=C/c1ccccc1O`, the growth with HT29 colon is 39.1% (inactive) and 54.6% (inactive); in the assay with SNB-75 CNS it was 77% (inactive) and 90.1% (inactive); in the assay on SNB-19 CNS it was 51.1% (inactive) and 44.6% (inactive); in the assay with U251 CNS, 41% (inactive) and 24.2% (inactive); in the assay with PC-3 prostate, 35% (inactive); in the assay with SK-MEL-5 melanoma, 35.7% (inactive) and -37% (active). The growth was 20.4% (inactive) and -5.16% (active) with UACC-62 melanoma; 28.4% (inactive) and 25.3% (inactive) in the assay with LOX IMVI melanoma; 82.3% (inactive) and 24.6% (inactive) with SK-MEL-2 melanoma; 61% (inactive) and 71.2% (inactive) with EKVX NSCLC; 58.8% (inactive) and 51.3% (inactive) with SN12C renal; 51.4% (inactive) and 24.3% (inactive) in the assay with TK-10 renal. In addition, the growth is 15% (inactive) and 10.8% (inactive) in the assay on ACHN renal; -15.7% (active) and 12.3% (inactive) with CAKI-1 renal; 58.5% (inactive) in the assay on A498 renal; 15.9% (inactive) and 15.1% (inactive) with CCRF-CEM leukemia; 21.6% (inactive) and 16% (inactive) in the assay with MOLT-4 leukemia.
